Source: PubChem BioAssay AID1159580 (chemical genetic matrix, 2015)
Screen size: about 5,500 compounds; about 2,000 (36%) were called active. About 18% were inconclusive and are not listed. Cut-off read from the data, not from the text of the source: active = normalized growth mostly below about 0.91 (no sharp cut-off); inconclusive = no clear call, values can overlap the other calls; inactive = mostly above about 0.92. The list shows a part of the results.

Assay: chemical genetic growth profiling, strain panel (AID 1159580);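 note: tested at 20 µM; growth read once vehicle control cultures reached saturation at 30 °C; 1 = growth at the plate median or of vehicle wells; lower values mean less growth of the strain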
Conditions: S. cerevisiae deletion strains, growth OD
[1] = locus YAR019C, strain CDC15, hits give low values
[2] = locus YBL105C, strain PKC1, hits give low values
[3] = locus YBR135W, strain CKS1, hits give low values
[4] = locus YBR136W, strain MEC1, hits give low values
[5] = locus YBR160W, strain CDC28, hits give low values
[6] = locus YDL017W, strain CDC7, hits give low values
[7] = locus YDL028C, strain MPS1, hits give low values
[8] = locus YDL101C, strain DUN1, hits give low values
[9] = locus YDL108W, strain KIN28, hits give low values
[10] = locus YDL132W, strain cdc53, hits give low values
[11] = locus YDL214C, strain PRR2, hits give low values
[12] = locus YDR052C, strain DBF4, hits give low values
[13] = locus YDR226W, strain ADK1, hits give low values
[14] = locus YDR477W, strain SNF1, hits give low values
[15] = locus YER123W, strain YCK3, hits give low values
[16] = locus YER133W, strain GLC7, hits give low values
[17] = locus YFL009W, strain cdc4, hits give low values
[18] = locus YFL029C, strain CAK1, hits give low values
[19] = locus YFR003C, strain YPI1, hits give low values
[20] = locus YFR019W, strain FAB1, hits give low values
[21] = locus YFR028C, strain CDC14, hits give low values
[22] = locus YGR040W, strain KSS1, hits give low values
[23] = locus YGR052W, strain FMP48, hits give low values
[24] = locus YGR092W, strain DBF2, hits give low values
[25] = locus YHR030C, strain SLT2, hits give low values
[26] = locus YHR079C, strain IRE1, hits give low values
[27] = locus YHR082C, strain KSP1, hits give low values
[28] = locus YHR205W, strain SCH9, hits give low values
[29] = locus YIL147C, strain SLN1, hits give low values
[30] = locus YJL095W, strain BCK1, hits give low values
[31] = locus YJL128C, strain PBS2, hits give low values
[32] = locus YJL157C, strain FAR1, hits give low values
[33] = locus YJR016C, strain ILV3, hits give low values
[34] = locus YJR066W, strain TOR1 (second series), hits give low values
[35] = locus YJR066W, strain TOR1, hits give low values
[36] = locus YKL048C, strain ELM1, hits give low values
[37] = locus YKL067W, strain YNK1, hits give low values
[38] = locus YKL101W, strain HSL1, hits give low values
[39] = locus YKL193C, strain SDS22, hits give low values
[40] = locus YKL203C, strain TOR2, hits give low values
[41] = locus YLR113W, strain HOG1, hits give low values
[42] = locus YLR133W, strain CKI1, hits give low values
[43] = locus YLR403W, strain SFP1, hits give low values
[44] = locus YML070W, strain DAK1, hits give low values
[45] = locus YMR001C, strain CDC5, hits give low values
[46] = locus YMR205C, strain PFK2 (second series), hits give low values
[47] = locus YMR277W, strain FCP1, hits give low values
[48] = locus YNL006W, strain LST8, hits give low values
[49] = locus YNL020C, strain ARK1, hits give low values
[50] = locus YNL161W, strain CBK1, hits give low values
[51] = locus YNL183C, strain NPR1, hits give low values
[52] = locus YNL207W, strain RIO2, hits give low values
[53] = locus YNL222W, strain SSU72, hits give low values
[54] = locus YNL307C, strain MCK1 (second series), hits give low values
[55] = locus YOL078W, strain AVO1, hits give low values
[56] = locus YOL136C, strain PFK27, hits give low values
[57] = locus YOR061W, strain CKA2, hits give low values
[58] = locus YOR119C, strain RIO1, hits give low values
[59] = locus YOR231W, strain MKK1, hits give low values
[60] = locus YOR329C, strain SCD5, hits give low values
[61] = locus YPL031C, strain PHO85, hits give low values
[62] = locus YPL153C, strain RAD53, hits give low values
[63] = locus YPL204W, strain HRR25, hits give low values
[64] = locus YPL209C, strain IPL1, hits give low values
[65] = locus YPL256C, strain CLN2, hits give low values
[66] = locus YPR025C, strain CCL1, hits give low values
[67] = locus YPR106W, strain ISR1, hits give low values
[68] = locus YPR111W, strain DBF20, hits give low values
[69] = strain NNK1, hits give low values
[70] = strain TSCII, hits give low values

Measured: normalized growth

CC(=O)c1ccc(Cl)c(N=Cc2cc(Cl)cc(Cl)c2O)c1
inactive: [1] 0.94 | [2] 0.948 | [3] 0.953 | [4] 0.941 | [5] 0.937 | [6] 0.944 | [7] 0.91 | [8] 0.932 | [9] 0.935 | [10] 0.958 | [12] 0.963 | [13] 0.948 | [17] 0.928 | [18] 0.934 | [19] 0.933 | [21] 0.939 | [29] 0.926 | [31] 0.9 | [33] 0.967 | [39] 0.941 | [45] 0.936 | [47] 0.92 | [48] 0.947 | [50] 0.955 | [52] 0.947 | [53] 0.923 | [55] 0.926 | [60] 0.953 | [64] 0.95 | [66] 0.959 | [67] 0.952 | [68] 0.931 | [69] 0.948 | [70] 0.905
active: [11] 0.303 | [14] 0.289 | [15] 0.151 | [16] 0.354 | [20] 0.222 | [22] 0.339 | [23] 0.253 | [24] 0.139 | [25] 0.159 | [26] 0.148 | [27] 0.227 | [28] 0.199 | [30] 0.139 | [32] 0.23 | [34] 0.341 | [35] 0.175 | [36] 0.441 | [37] 0.227 | [38] 0.308 | [40] 0.399 | [41] 0.192 | [42] 0.274 | [43] 0.186 | [44] 0.184 | [46] 0.304 | [49] 0.247 | [51] 0.246 | [54] 0.209 | [56] 0.197 | [57] 0.198 | [58] 0.32 | [59] 0.123 | [61] 0.269 | [62] 0.197 | [63] 0.247 | [65] 0.197

CCOC(=O)c1ccc(Cl)c(N=Cc2cc(Cl)cc(Cl)c2O)c1
inactive: [1] 0.955 | [2] 0.967 | [3] 0.943 | [4] 0.956 | [5] 0.948 | [6] 0.95 | [7] 0.946 | [8] 0.974 | [9] 0.953 | [10] 0.951 | [12] 0.959 | locus YDR054C, strain cdc34, hits give low values 0.957 | [13] 0.969 | [17] 0.949 | [18] 0.951 | [19] 0.946 | [21] 0.969 | [29] 0.946 | [31] 0.964 | [33] 0.956 | [34] 0.622 | [39] 0.95 | [45] 0.955 | [47] 0.954 | [48] 0.951 | [50] 0.951 | [52] 0.956 | [53] 0.951 | [55] 0.956 | [60] 0.958 | [64] 0.954 | [66] 0.947 | [67] 0.961 | [68] 0.958 | [69] 0.957 | [70] 0.957
active: [11] 0.544 | [14] 0.533 | [15] 0.319 | [16] 0.567 | [20] 0.472 | [22] 0.591 | [23] 0.511 | [24] 0.197 | [25] 0.238 | [26] 0.238 | [27] 0.501 | [28] 0.468 | [30] 0.298 | [32] 0.401 | [35] 0.37 | [36] 0.636 | [37] 0.527 | [38] 0.608 | [40] 0.594 | [41] 0.377 | [42] 0.432 | [43] 0.364 | [44] 0.389 | [46] 0.507 | [49] 0.404 | [51] 0.413 | [54] 0.381 | [56] 0.322 | [57] 0.326 | [58] 0.569 | [59] 0.301 | [61] 0.528 | [62] 0.421 | [63] 0.421 | [65] 0.317
